According to PubChem BioAssay (EPA / NIEHS):
Results filed as inconclusive are left out. The source made the active and inactive calls. How the source made its calls, unless noted: active means hit-call score of the fitted dose curve at least 0.9, where 1 is the maximum; inconclusive means response in the unintended direction; inactive means score below 0.9.

Tests used:
[1] = target: Cellular tumor antigen p53 (Homo sapiens) (UniProt P04637); test: TOX21_p53_BLA_p2_ratio: Tox21 HCT-116 p53 Agonism Beta-lactamase Assay, Ratio, Phase 2 (AID 2283592)
How it was run: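 An inducible beta-lactamase reporter in HCT116 cells signals p53 pathway activation. After 16 h chemical exposure at 37C, cells load CCF4-AM substrate for 2 h at room temperature; activity is the cleaved/uncleaved emission ratio relative to DMSO.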

[2] = target: Cellular tumor antigen p53 (Homo sapiens) (UniProt P04637); test: TOX21_p53_BLA_p3_ratio: Tox21 HCT-116 p53 Agonism Beta-lactamase Assay, Ratio, Phase 3 (AID 2283596)
How it was run: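 HCT116 p53-bla cells (4000/well) given compound in DMSO (217-fold dilution) after 5 h, incubated 16 h at 37C. CCF4-AM substrate 2 h at room temperature; 460/530 nm emission ratio, gain fitted against DMSO.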

[3] = target: Cellular tumor antigen p53 (Homo sapiens) (UniProt P04637); test: TOX21_p53_BLA_p5_ratio: Tox21 HCT-116 p53 Agonism Beta-lactamase Assay, Ratio, Phase 5 (AID 2283599)
How it was run: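 HCT-116 p53-bla cells (4000/well) plated 5 h, dosed with compound (217-fold DMSO dilution) for 16 h at 37 C; CCF4-AM substrate 2 h at room temperature. Activity is the 460/530 nm emission ratio (405 nm excitation), fitted in gain-of-signal direction versus DMSO.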

[4] = TOX21_p53_BLA_p5_viability: Viability Assessment in the Tox21 HCT-116 p53 Agonism Beta-lactamase Assay, Phase 5 (AID 2283600)
How it was run: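 Counter-readout for cytotoxicity: ATP-dependent luminescence from CellTiter-Glo, read in the beta-lactamase wells after 30 min at RT, following a 16 h compound exposure at 37C.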

[5] = target: Cellular tumor antigen p53 (Homo sapiens) (UniProt P04637); test: TOX21_p53_BLA_p4_ratio: Tox21 HCT-116 p53 Agonism Beta-lactamase Assay, Ratio, Phase 4 (AID 2283601)
How it was run: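 HCT-116 p53 beta-lactamase reporter cells (4000/well) preincubated 5 h, then compound (217-fold dilution of DMSO stock) for 16 h at 37C. CCF4-AM substrate added 2 h at room temperature; 460/530 nm emission ratio fitted upward versus DMSO.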

[6] = TOX21_p53_BLA_p4_viability: Viability Assessment in the Tox21 HCT-116 p53 Agonism Beta-lactamase Assay, Phase 4 (AID 2283597);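 further: hits lower the luminescence signal meaning cytotoxicity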
How it was run: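 Compound exposure of HCT116 cells lasts 16 h at 37C, 5% CO2, with DMSO stocks diluted 217-fold. Cellular ATP is then quantified by CellTiter-Glo luminescence after 30 min at room temperature.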

[7] = ACEA_ER_AUC_viability: ACEA Biosciences xCELLigence Real-Time Cell Analysis on Estrogen Receptor Agonism for Viability (AID 2283782);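 further: continuous compound exposure with impedance area under curve over 80 h; hit means loss of impedance signal meaning reduced cell growth or viability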
How it was run: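 T47D cells preconditioned in phenol red-free RPMI with charcoal-stripped FBS, then dosed with 8-point 1:4 series from 100 uM (up to 0.5% DMSO). Impedance monitored up to ~80 h; area-under-curve loss versus DMSO taken as viability.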

[8] = CCTE_Harrill_HTTr_Viability_MCF7: CCTE's 6-hour Cell Viability Assessment for the High-Throughput Transcriptomics (HTTr) Platform, in MCF-7 cells cultured in DMEM + 10% fetal bovine serum, Harrill Lab (AID 2284010; active means hit-call score of the fitted dose curve at least 0.9, where 1 is the maximum; inactive means score below 0.9)
How it was run: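 MCF-7 cells in DMEM + 10% FBS, 384-well, exposed 6 h to an eight-point dilution series. Membrane integrity scored by high-content imaging of propidium iodide exclusion; bidirectional fit versus DMSO.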

[9] = CCTE_Harrill_HTTr_Apoptosis_MCF7: CCTE's 6-hour Apoptosis Assessment for the High-Throughput Transcriptomics (HTTr) Platform, in MCF-7 cells cultured in DMEM + 10% fetal bovine serum, Harrill Lab (AID 2284011; active means hit-call score of the fitted dose curve at least 0.9, where 1 is the maximum; inactive means score below 0.9)
How it was run: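 Cells are dosed with test chemicals at eight concentrations and imaged 6 hours later for caspase-3/7 activity using a green fluorogenic detection reagent. Activity is fitted in both directions against DMSO controls.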

[10] = CCTE_Harrill_HTTr_CellCount_MCF7: CCTE's Cell Proliferation Assessment for the High-Throughput Transcriptomics (HTTr) Platform, Harrill Lab (AID 2284012);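 further: cells exposed to compound for six hours; intended direction is loss of nuclei count meaning fewer cells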
How it was run: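 MCF7 cells exposed 6 hours to an eight-point dilution series; Hoechst-stained nuclei counted by high-content imaging. Bidirectional curve fitting against DMSO baseline.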

Measured: AC50

Cellular tumor antigen p53 (Homo sapiens), sequence (P04637 whole entry, looked up): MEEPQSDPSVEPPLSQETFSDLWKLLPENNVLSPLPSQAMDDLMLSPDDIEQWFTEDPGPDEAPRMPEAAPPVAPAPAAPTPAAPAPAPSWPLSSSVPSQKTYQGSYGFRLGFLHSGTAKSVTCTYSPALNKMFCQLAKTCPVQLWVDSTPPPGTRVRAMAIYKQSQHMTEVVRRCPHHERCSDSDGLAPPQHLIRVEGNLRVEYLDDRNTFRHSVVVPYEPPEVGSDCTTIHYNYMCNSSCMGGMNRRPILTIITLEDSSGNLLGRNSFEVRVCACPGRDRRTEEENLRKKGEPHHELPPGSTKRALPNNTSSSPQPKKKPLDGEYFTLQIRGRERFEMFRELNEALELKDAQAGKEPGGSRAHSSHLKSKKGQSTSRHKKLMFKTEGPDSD

CC(C)OC(=O)CCC(=O)OC(C)C
inactive: [1] | [2] | [3] | [4] | [5]

CC[C@]1(O)C[C@H]2CN(CCc3c([nH]c4ccccc34)[C@@](C(=O)OC)(c3cc4c(cc3OC)N(C=O)[C@H]3[C@@](O)(C(=O)OC)[C@H](OC(C)=O)[C@]5(CC)C=CCN6CC[C@]43[C@@H]65)C2)C1
inactive: [4]
active: [1] 11.2 nM | [2] 2.09 nM | [3] 4.86 nM | [5] 18.4 nM

O=C(O)COc1ccccc1/C=N/NC(=O)c1ccncc1
inactive: [1] | [2] | [3] | [4] | [5]

C=C1[C@H](CO)[C@@H](O)C[C@@H]1n1cnc2c(=O)[nH]c(N)nc21
inactive: [1] | [2] | [6] | [4] | [5]

CCOC(=O)CC(=O)C(=O)OCC
inactive: [1] | [2] | [6] | [5]

CCN(C)C(=O)Oc1cccc([C@H](C)N(C)C)c1
inactive: [1] | [2] | [6] | [5]

O=c1c(O)c(O)c1=O
inactive: [1] | [2] | [3] | [4] | [5]

NC(=O)c1ccccc1[N+](=O)[O-]
inactive: [1] | [2] | [3] | [5]

O=C(O)CCc1ccccc1
inactive: [1] | [2] | [3] | [4] | [5] | [7] | [8] | [9] | [10]

CC1(C)S[C@@H]2[C@H](NC(=O)C(C(=O)Oc3ccc4c(c3)CCC4)c3ccccc3)C(=O)N2[C@H]1C(=O)O (stereo partly specified)
inactive: [1] | [2] | [3] | [5]

CCCC(C)C
inactive: [1] | [2] | [3] | [4] | [5]

NC1CCN(c2nc3c(cc2F)c(=O)c(C(=O)O)cn3-c2ccc(F)cc2F)C1 (stereo unspecified)
inactive: [1] | [2] | [3] | [5]

CCCCCCCC/C=C\CCCCCCCC(=O)OC
inactive: [1] | [2] | [3] | [4] | [5] | [8] | [9] | [10]

O=C(c1ccc(O)cc1)c1ccc(O)cc1
active: [5] 75500 nM
inactive: [1] | [2] | [3]

C[C@@](Cc1ccc(O)c(O)c1)(NN)C(=O)O
inactive: [1] | [2] | [3] | [4] | [5]

NC(=O)CC[C@@H]1NC(=O)[C@H](Cc2ccccc2)NC(=O)[C@H](Cc2ccc(O)cc2)NC(=O)[C@@H](N)CSSC[C@@H](C(=O)N2CCC[C@H]2C(=O)N[C@@H](CCCN=C(N)N)C(=O)NCC(N)=O)NC(=O)[C@H](CC(N)=O)NC1=O
inactive: [1] | [2] | [3] | [5]

COc1cc(C(=S)N2CCOCC2)ccc1O
inactive: [1] | [2] | [3] | [4] | [5]

NC(=O)OC[C@@H]1[C@H](NC(=O)/C(=N\OCC(=O)O)c2csc(N)n2)C(=O)N1S(=O)(=O)O
inactive: [1] | [2] | [3] | [4] | [5]

CCOCC(O)COc1ccc(NC(=O)CC[S+](C)C)cc1 (stereo unspecified)
inactive: [1] | [2] | [3] | [5]

CC(=O)NC[C@H]1CN(c2ccc(N3CCOCC3)c(F)c2)C(=O)O1
inactive: [1] | [2] | [3] | [4] | [5]

FC1(F)C(F)(F)C(F)(F)C2(F)C(F)(F)C(F)(F)C(F)(F)C(F)(F)C2(F)C1(F)F (stereo unspecified)
inactive: [1] | [2] | [3] | [5]

O=C(CCNNC(=O)c1ccncc1)NCc1ccccc1
inactive: [1] | [2] | [3] | [5]

CN(C)CCN(Cc1ccc(Cl)cc1)c1ccccn1
inactive: [1] | [2] | [3] | [5]

CN1CCCN(C(c2ccccc2)c2ccc(Cl)cc2)CC1 (stereo unspecified)
inactive: [1] | [2] | [3] | [4] | [5]

Nc1ncnc2c1ncn2[C@@H]1O[C@H](COP(=O)(O)O)[C@@H](O)[C@H]1O
inactive: [1] | [2] | [3] | [5]

CCCOc1ccc2nc(NC(=O)OC)[nH]c2c1
inactive: [1] | [3] | [5]
active: [2] 240 nM

CCCCCC(C)N (stereo unspecified)
inactive: [1] | [2] | [3] | [4] | [5]

O=c1[nH]cnc2c1ncn2[C@@H]1O[C@H](CO)[C@@H](O)[C@H]1O
inactive: [1] | [2] | [3] | [5]

NC(=O)CC[C@@H](N)C(=O)O
inactive: [1] | [2] | [3] | [4] | [5]

CN1CCN(C(c2ccccc2)c2ccccc2)CC1
inactive: [1] | [2] | [3] | [5]

Cc1ccccc1OCC(O)CNCCOc1ccc(C(N)=O)cc1 (stereo unspecified)
inactive: [1] | [2] | [3] | [5]
